Over roughly 110,000 compounds, “z-score” has its median near -0.1; the highest 2% begin near 2. Shown is part of a subset that was picked to be rich in the highest values. Calls of active or inactive are those of the source.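 The calls were made as follows: active = z-score in the third read window above 3 or below -3; inactive = the rest.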
Biological target: Metabotropic glutamate receptor 8 (Rattus norvegicus) (UniProt P70579)
Assay: mGluR8 Gi/Go-coupled signaling modulation – cell-based, rat, thallium flux, HTS, primary screen (AID 488969)
Settings: HEK293 rat mGluR8, GIRK (G protein-gated inwardly rectifying potassium channel) thallium flux, FluoZin2; at 10 µM; stronger effect = higher value; submaximal glutamate (EC20) added with thallium

Chain of Metabotropic glutamate receptor 8 (Rattus norvegicus) (P70579 whole entry, looked up): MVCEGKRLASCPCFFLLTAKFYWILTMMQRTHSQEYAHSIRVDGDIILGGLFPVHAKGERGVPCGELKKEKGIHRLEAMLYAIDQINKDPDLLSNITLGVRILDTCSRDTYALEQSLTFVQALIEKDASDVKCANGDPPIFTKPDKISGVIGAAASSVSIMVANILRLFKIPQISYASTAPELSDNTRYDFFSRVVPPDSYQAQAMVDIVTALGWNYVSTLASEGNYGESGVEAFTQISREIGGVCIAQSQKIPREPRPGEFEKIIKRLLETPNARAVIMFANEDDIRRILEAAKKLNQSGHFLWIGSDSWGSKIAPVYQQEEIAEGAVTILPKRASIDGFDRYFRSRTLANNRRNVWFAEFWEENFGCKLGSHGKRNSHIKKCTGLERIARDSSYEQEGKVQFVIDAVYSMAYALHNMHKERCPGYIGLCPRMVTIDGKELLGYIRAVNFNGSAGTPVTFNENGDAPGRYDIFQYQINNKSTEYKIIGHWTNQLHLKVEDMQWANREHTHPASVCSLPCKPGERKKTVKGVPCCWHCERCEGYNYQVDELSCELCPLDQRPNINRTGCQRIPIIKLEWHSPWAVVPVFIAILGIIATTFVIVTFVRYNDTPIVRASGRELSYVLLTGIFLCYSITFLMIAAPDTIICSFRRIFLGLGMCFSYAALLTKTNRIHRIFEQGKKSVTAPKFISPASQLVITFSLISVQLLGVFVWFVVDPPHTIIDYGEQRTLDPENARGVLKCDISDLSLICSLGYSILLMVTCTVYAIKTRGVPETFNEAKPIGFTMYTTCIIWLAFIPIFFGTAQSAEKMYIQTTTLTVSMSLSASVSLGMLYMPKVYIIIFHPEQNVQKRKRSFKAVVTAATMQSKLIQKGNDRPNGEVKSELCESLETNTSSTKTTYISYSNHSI

SMILES | z-score
Cc1nc(CS(=O)c2ccc(Cl)cc2)cc(NCc2ccc(Cl)cc2Cl)n1 (stereo not given) | 0.31
COC(=O)C1C2C=CC3(CN(C4CCCC4)C(=O)C13)O2 (stereo not given) | -1.65
COc1ccc(CNC(=O)CSCc2ccccc2Cl)cc1 | 4.96 (active)
Cc1ccccc1CSCC(=O)Nc1c(C)n(C)n(-c2ccccc2)c1=O | -0.0609
Cc1ccc(-c2nnc(SCC(=O)N3CCN(c4ccccc4)CC3)o2)cc1 | -1.07
CCOc1cc(-c2cc(-c3ccc(C)cc3)nc(N)c2C#N)ccc1O | -0.244
O=C(NC(=S)N1CCN(Cc2ccc3c(c2)OCO3)CC1)c1ccc(Cl)cc1 | 15.2 (active)
COc1ccccc1N1CCN(C(=O)Cn2c(=O)[nH]c3ccsc3c2=O)CC1 | -0.563
C[N+]1(CC2COC3(CCCCC3)O2)CCCC1 (stereo not given) | -0.214
CN=C1c2cc3cc(OC)ccc3n2CCN1C | 0.371
Cc1ccc(C(=O)NC(=S)Nc2ccc(Oc3ccc(Cl)cc3)cc2)cc1 | 0.157
O=C(NCCSCc1ccco1)Nc1ccc(Cl)cc1 | 0.159
Cc1nn(CC(=O)Nc2cccc(S(N)(=O)=O)c2)c(C)c1[N+](=O)[O-] | -0.212
COc1cc(Cl)cc2c1Sc1ccccc1/C2=C/CCN(C)C | 3.63 (active)
COc1ccc(C(=O)C(CCCCC(CN(C)C)C(=O)c2ccc(OC)cc2)CN(C)C)cc1 (stereo not given) | -0.494
O=C(CNC(=O)c1cccc(F)c1)N/N=C/c1cc(Br)ccc1OC(=O)/C=C/c1ccco1 | 2.46
CCCCC(c1nnnn1C1CCCC1)N1CCN(C2CCCCC2)CC1 (stereo not given) | -0.391
CCOc1ccc(C(C)=O)cc1N1C(=O)C2C3C=CC(C3)C2C1=O (stereo not given) | -0.533
CCCS(=O)(=O)NCc1cn2c(C)csc2n1 | 2.02
CC(=O)c1ccc(Oc2ccc(C(C)=O)cc2)cc1 | -0.0838
CC(C)(C)Cc1nc(-c2ccc(Cl)cc2)no1 | 0.892
NNc1nc2ccc(F)cc2s1 | -0.467
CCCSc1nn2c(=O)c3ccccc3nc2s1 | -0.252
Cc1ccc(S(=O)(=O)Nc2nc3ccccc3s2)cc1 | -0.644
CCOC(=O)C1CCCN(Cc2cccs2)C1 (stereo not given) | -0.137
Clc1cccc(-c2cc3nc4c(c(N5CCN(c6cnccn6)CC5)n3n2)CCCC4)c1 | -0.109
CCCC(=O)NC(=S)Nc1cccc(Cl)c1N1CCCCC1 | 0.12
CC1=CC(=Nc2c(C)n(C)n(-c3ccccc3)c2=O)C=C(C)C1=O | 0.433
CC(NC(=O)Cc1ccc(-c2ccccc2)cc1)c1ccccc1 (stereo not given) | -0.225
CC(C)OCCCn1c(=S)[nH]c2cc3c(cc2c1=O)OCO3 | 6.19 (active)
